Screens: PubChem BioAssay, National Center for Advancing Translational Sciences (NCATS)
Pf growth 48h: inhibits P. falciparum growth in the first generation, 48 h. Potency, µM (top dose mostly 28.7 µM), for the others: at the highest dose activity change, negative = inhibition, usual class: inhibitors. AID 504832. 310,000 compounds, 5.9% hits. P. falciparum luciferase growth in erythrocytes, 48 h
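Here the parasites carry a stable luciferase gene and grow inside erythrocytes in Albumax-based RPMI medium with compound for one erythrocytic cycle. Activity is scored as loss of luminescent signal.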
AMA1-RON2 inh: disrupts binding of P. falciparum AMA1 to RON2. AlphaScreen AMA1-biotinylated RON2 peptide binding. Potency, µM (series often up to 58.2 µM), for the others: at the top dose activity change, negative = inhibition, hits mostly inhibitors. 360,000 compounds, 0.2% hits. AID 720542;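 further: 0% = vehicle wells and -100% = peptide control; nearly all actives have a fitted effect of over 45% in size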
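AMA1 (3D7) with his tag at 25 nM final met compounds first, then biotinylated RON2 peptide at 25 nM; detection used donor plus acceptor beads, 10 µg/mL apiece, read by AlphaScreen after 30 min at room temperature.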
Vaccinia Venus: inhibitors of vaccinia virus (Venus reporter). Potency, µM (titrated, usually from 36.5 µM), inactives show top-dose activity change, negative = inhibition, hits mostly inhibitors. AID 720580. 330,000 compounds, 0.46% hits. Vaccinia virus Venus reporter expression, fluorescence; calls by dose curve; tested in A549 cells; further: nearly all actives have a fitted effect of over 30% in size
VACV mCherry inh: inhibitors of vaccinia virus infection (mCherry reporter signal); Vaccinia virus mCherry reporter infection, fluorescence; Potency, µM (top dose mostly 36.5 µM), for inactives: at the top dose activity change, negative = inhibition, usual class: inhibitors; 310,000 compounds, 0.63% hits; AID 720579; calls by dose curve; tested in A549 cells; further: nearly all actives have a fitted effect of over 35% in size
Pf growth 96h: inhibits malaria parasite growth, 96 h. Potency, µM (top dose mostly 28.7 µM), for the others: top-dose activity change, negative = inhibition, usual class: inhibitors. P. falciparum luciferase reporter growth, 96 h. 320,000 compounds, 6.9% hits
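Infected RBCs, 2% Hct / 0.05% parasitemia final; luciferase-reporter P. falciparum; cpd 96 h, 37 C, 5% CO2; luciferase detection reagent; luminescence.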
The depositor's hits bear a star; i = inactive; u = inconclusive; x = not tested or not shown; [ ] = remark or other dose. Compounds with a hit are over-represented: about 8.7% of the library has one in this group of screens. Unless noted, the call rests on the fitted dose curve; in most records, active means well fitted curve in the direction sought with a large enough effect; inconclusive means small, poorly fitted or top-dose-only effect, or another doubt; inactive means no such curve, though single readings can be large; an effect the other way counts as inactive or inconclusive. Unless noted, on the % scale 0 is the no-effect control and ±100 the full control effect; potency means the concentration at half of the fitted maximal effect.

SMILES	Pf growth 48h	AMA1-RON2 inh	Vaccinia Venus	VACV mCherry inh	Pf growth 96h
CCCn1c(C(C)Nc2nc(-c3ccc(Cl)c([N+](=O)[O-])c3)cs2)nc2ccccc21 (stereo not given)	13µM*	4%	-8%	-15%	5.9µM*
O=C(c1cccc(OC2CCN(Cc3cccc(OCCO)c3)CC2)c1)N1CCCC1	-24%	-17%	-18%	i	8.3µM*
CCCCOC(=O)CSc1n[nH]c(=O)[nH]c1=O	x	1%	x	x	13µM*
O=C(NCC(c1cccnc1)N1CCN(c2ccc(F)cc2)CC1)Oc1ccccc1 (stereo not given)	8.3µM*	-4%	-16%	-6%	u
Cc1ccccc1CNC(=O)c1ccc(CSCc2ccccc2)cc1	u	11%	-5%	x	6.6µM*
Cc1ccccc1CSCc1nc2ccccc2[nH]1	u	-5%	-22%	-15%	-26%
O=C(Nc1ccccc1N1CCCC1)c1ccc(Cl)c(S(=O)(=O)N2CCOCC2)c1	12µM*	4%	-22%	i	8.3µM*
NC(=O)C1CCN(c2nc(-c3ccccc3[N+](=O)[O-])cs2)CC1	9%	x	x	x	0%
CCC(Sc1nc2c(sc3ccccc32)c(=O)n1CCCC(=O)NC1CCCC1)C(=O)Nc1cccc(OC)c1 (stereo not given)	x	x	-14%	i	x
CCOc1ccc(S(=O)(=O)Nc2ccc(C(=O)NCC3(N4CCCCC4)CCCCC3)cc2)cc1	3.3µM*	-4%	-28%	i	1.2µM*
Cc1[nH]c2ccccc2c1C(=O)CN(C)c1ccccc1	x	x	-17%	-16%	x
Cn1c(N)c(C(=O)COC(=O)c2cc(S(=O)(=O)N3CCCCC3)ccc2Cl)c(=O)n(C)c1=O	-3%	3%	-13%	-12%	-7%
O=C(NC1CCCCC1)C(c1ccccc1)N(Cc1ccc2c(c1)OCO2)C(=O)c1cnsn1 (stereo not given)	9.3µM*	45%	-16%	i	-61%
CC1=C(C(N)=O)C(c2cccc(Br)c2)n2nc(SCc3ccccc3)nc2N1 (stereo not given)	x	x	-8%	-4%	x
CCOC(=O)N1CCC2(CC1)OC(=O)C(C)=C2C(=O)NCc1cccc(OC)c1	x	x	5%	-9%	x
Cc1cc(N(C)C)ccc1N=Nc1ccc(N)cc1	x	14µM*	-18%	-11%	x
OC1CCN(Cc2ccc3c(c2)CN(Cc2ccc(Oc4ncccn4)cc2)CCO3)CC1	x	x	-16%	i	x
C=C[C@H]1CN2CC[C@H]1C[C@H]2[C@H](OC(=O)OCC)c1ccnc2ccc(OC)cc12	x	x	-14%	-17%	x
CC(C)c1ccc(NC(=O)CN(C)S(=O)(=O)c2ccc3c(c2)n(C)c(=O)c(=O)n3C)cc1	x	x	-3%	3%	x
COCC(=O)N1CCC(n2nnc3cc(C(F)(F)F)ccc32)CC1	20%	-2%	x	x	5.2µM*
CCCCCCCN1C2=NCCCN2c2ccccc21	2.9µM*	-5%	-15%	-11%	-4%
CCOc1ccc2ccccc2c1C1NC(=S)N(C)C(C)=C1C(=O)OC (stereo not given)	u	2%	-1%	-7%	3.3µM*
Cc1ccc2c(c1C)-c1c(ccc(C)c1C)C(=O)C2=O	x	-29%	10µM*	u	x
Cc1ccc(C)c(N2CCN(C(c3ccc(F)cc3)c3nnc(-c4ccccc4)o3)CC2)c1 (stereo not given)	x	x	-17%	-11%	x
O=C(CSc1nccn1C1CCCC1)Nc1ccccc1	x	x	-14%	-14%	x
SMILES	Pf growth 48h	AMA1-RON2 inh	Vaccinia Venus	VACV mCherry inh	Pf growth 96h
O=c1c(Cc2c(F)cccc2Cl)c(O)ccn1C1CCCCCC1	u	-1%	x	x	-17%
COc1cc(/C=N/NC(=S)NC2CC3C=CC2C3)cc(OC)c1OC (stereo not given)	5.2µM*	44%	-5%	-16%	2.9µM*
CC1=CC(C)(C)N=C(Nc2ccc(C)cc2)S1	x	-1%	-25%	-12%	10µM*
CCCCn1nc(C(=O)Nc2c(C)n(C)n(-c3ccccc3)c2=O)c2ccccc2c1=O	u	-3%	x	x	15µM*
Cc1ccc(Cn2nnnc2CN2CCC(NC(=O)c3ccccc3F)CC2)cc1	u	2%	-8%	i	u
COc1ccc(NC(=O)CN2C(=O)N(C)Cc3ccccc32)c(C)c1	5%[5.75 µM]	-7%	-13%	i	15µM*
Cc1nc(-c2ccc(F)cc2)c(CC(=O)N(C)CC(=O)Nc2ccc(Cl)c(C(F)(F)F)c2)s1	x	24%	x	x	x
COC(=O)c1ccc(COc2ccc(-c3nnn(CC(=O)NC(C)(C)C)n3)cc2)cc1	u	-1%	-13%	-15%	7.4µM*
CCN1CCN(c2ccc(S(=O)(=O)N3CCCCC3)cc2NC(=O)Cc2ccc(Cl)c(Cl)c2)CC1	10µM*	-21%	-28%	u	10µM*
Cc1ccc2nc(COc3cccc(NC(=O)COc4ccccc4F)c3)cc(=O)n2c1	x	x	-9%	-20%	x
CC(C)C(C(=O)NC(C)(C)C)N(CCN1CCOCC1)C(=O)CNS(=O)(=O)c1ccccc1 (stereo not given)	-11%	7%	-7%	-3%	1.9µM*
Cc1cc2nccc(C)c2cc1C	x	x	-14%	-7%	x
O=C(CC(=O)NCc1cccnc1)NCc1cccnc1	8%	1%	-17%	-17%	10µM*
COc1ccc(NC(=O)C2CCN(S(=O)(=O)c3cccc4cccnc34)CC2)cc1OC	-7%	x	x	x	6.6µM*
CCN1/C(=C/c2cc[n+](C)cc2)C=Cc2cc(C)ccc21	0.74µM*	-3%	-3%	u	-26%
CCOc1ccc(C(=O)Nc2cc(C)on2)cc1OCC	12µM*	-1%	-11%	-12%	-5%
COc1ccc2c(c1)OC/C(=C/c1cccs1)C2=O	281%	-5%	-7%	-10%	2.9µM*
C=CCc1cccc(CNc2ccc(Br)cc2)c1O	12µM*	7%	x	x	u
CCOc1cc(CNC(C)C(O)c2ccccc2)cc(Cl)c1OCC (stereo not given)	1.5µM*	-3%	u	-21%	u
O=C(NCC(c1cccnc1)N1CCN(c2ccccc2)CC1)OCc1ccccc1 (stereo not given)	7.4µM*	1%	-13%	i	19%
CSc1ccc(CC2C(=O)Nc3ccccc32)cc1 (stereo not given)	x	x	-12%	2%	x
COc1ccc(CCNC(=S)N2CCN(S(=O)(=O)c3cccc(F)c3)CC2)cc1	u	9%	-13%	i	u
CN(C)S(=O)(=O)c1cccc(NC(=S)N/N=C/c2cc(Br)ccc2O)c1	2.1µM*	1%	u	u	u
OCC1OC([S-])[C@H](O)C(O)C1O.[Au+] (stereo not given in full)	-22%	x	x	x	4.8µM*
CCOCCCNC(=O)C(c1ccc(Cl)cc1)N(Cc1cccs1)C(=O)c1ccc(NC(C)=O)cc1 (stereo not given)	x	x	1%	-5%	x
Cc1ccc(S(=O)(=O)c2nnn(CC(=O)Nc3ccccc3C)c2N)cc1	x	x	10%	4%	x
CCc1ccc2c(c1)N(C[C@H](C)CN(C)C)c1ccccc1S2	17µM*	x	x	x	15µM*
CCNC(=O)N1c2ccc(OCC)cc2C(C)=CC1(C)C	-22%	u	-18%	-18%	x
Cc1cc(Cn2ccnc2)c(C)cc1Cn1ccnc1	13µM*	-18%	x	x	u
O=[N+]([O-])c1ccc(-[n+]2c(-c3ccccc3)cc(-c3ccccc3)cc2-c2ccccc2)cc1	u	-2%	x	x	0%
